SW480 rerep: inducers of DNA re-replication in SW480 colon cancer cells; AID 624297; SW480 DNA re-replication, Hoechst DNA content imaging, 48 h; 340,000 tested, 1.8% active; Potency, µM (top dose mostly 46.1 µM), without a hit: at the highest dose re-replication activation, hits mostly activators; also: % of control where 0% means no effect; nearly all actives have a fitted effect of over 55% in size
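Cells (250 per well) received 23 nL compound or DMSO by pin tool and were kept 48 hr at 37 C, 5% CO2. Nuclei were then stained with Hoechst for 40 min and scanned for DNA content.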
A-T KAP1 phos: candidate therapy for ataxia-telangiectasia; 320,000 tested, 0.19% active; F2112 A-T fibroblasts, KAP-1 phosphorylation AlphaLISA; neocarzinostatin DNA damage 30 min before lysis; Potency, µM (titrated, usually from 57.5 µM), without a hit: at the top dose activation, usual class: activators; also: % of control where 0% means no effect; nearly all actives have a fitted effect of over 45% in size
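hTERT-immortalized A-T patient fibroblasts (F2112), 500 cells/well in OPTI-MEM, 1% FBS, got compounds for 60 min, then NCS for 30 min at 37C. Lysates were then assayed for phospho-KAP-1 by AlphaLISA (anti-pKAP1 donor, anti-KAP1 acceptor beads), 6 hr at 25C.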
MCF10A rereplic: inducers of DNA re-replication in MCF 10A breast cells; Potency, µM (titrated, usually from 46.1 µM), without a hit: top-dose activity, positive = re-replication, most hits filed as activators; MCF 10A DNA re-replication, Hoechst nuclear intensity, 48 h; 350,000 tested, 2.9% active; also: % of control where 0% means no effect; nearly all actives have a fitted effect of over 50% in size
ELG1 DNA repair: blocks ELG1-dependent DNA repair in HEK293T cells; Potency, µM (highest dose often 46.1 µM), inactives show top-dose activity change, negative = inhibition, most hits filed as inhibitors; 330,000 tested, 2.3% active; AID 504467; HEK293T ELG1-luciferase reporter, luminescence, 16 h; DNA damage induced by 5-fluorouridine; also: % is scaled to controls: 0 for no effect and ±100 for the full control effect; nearly all actives have a fitted effect of over 55% in size
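Cells (2,000 per well) received 5-fluorouridine plus test compound or DMSO and were incubated 16 hr at 37 °C, 5% CO2. Luciferase activity was read by luminescence 30 min after ONE-Glo addition; signal suppression marked inhibition of damage-induced ELG1 function.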
ELG1 genotox: genotoxicity induction in ELG1-luciferase HEK293T cells | HEK293T ELG1-luciferase reporter, luminescence, 16 h | Potency, µM (titrated, usually from 46 µM), without a hit: at the top dose activity change, positive = activation, actives largely listed as activators | 330,000 tested, 1.3% active | AID 504466; also: % of control where 0% means no effect; nearly all actives have a fitted effect of over 60% in size
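Step 1: seed 2,000 HEK293T ELG1-luciferase cells per well. Step 2: add compound or DMSO, incubate 16 hr at 37 °C. Step 3: ONE-Glo, 30 min at room temperature, read luminescence.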
p53 reactivation: re-activators of mutant p53 | AID 504706 | 320,000 tested, 0.063% active | Potency, µM (highest dose often 92.2 µM), without a hit: top-dose activity change, positive = activation, actives largely listed as activators | H1299 p53-A138V BP100-luciferase reporter, luminescence, 24 h; also: % of control where 0% means no effect; nearly all actives have a fitted effect of over 45% in size
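H1299 (p53-null), stable ts p53-A138V + BP100-Luc; 1000 cells/well, Opti-MEM/10% FBS; cpd 4 pt, 1:5; 24 h, 37 deg C, 5% CO2; detection reagent 10 min RT; luminescence.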
Numbers without * were called inactive; [ ] = remark or other dose. Most compounds without a hit are left out; they make up all but 7.1% or so of the library. Calls follow the shape of the dose curve; as a rule, active = well fitted curve in the direction sought with a large enough effect; inconclusive = small, poorly fitted or top-dose-only effect, or another doubt; inactive = no such curve, though single readings can be large; an effect the other way counts as inactive or inconclusive. Potency is read from the fitted curve at half-maximal effect.

`Cc1ccc(C)c(OC(=O)C2CSC3(C)CCC(=O)N23)c1C` (stereo unspecified) gave SW480 rerep -14%, A-T KAP1 phos -1%, MCF10A rereplic 0%, ELG1 DNA repair 3%, ELG1 genotox -8% and p53 reactivation 1%.
For CSC1=NCCN1C(=O)c1c(-c2c(F)cccc2Cl)noc1C the results were SW480 rerep -120%, A-T KAP1 phos 6%, MCF10A rereplic inconclusive, ELG1 DNA repair 29%, ELG1 genotox -2% and p53 reactivation -1%.
COc1ccc(-c2cc(C(=O)Nc3nc4ccccc4s3)c3ccccc3n2)cc1OC was read as SW480 rerep inconclusive, A-T KAP1 phos 4%, MCF10A rereplic 2.9µM*, ELG1 DNA repair 15µM*, ELG1 genotox -4% and p53 reactivation 15%.
`c1ccc(N/N=C(\Cc2ncc[nH]2)c2ccccc2)cc1` gave SW480 rerep 5%, A-T KAP1 phos -3%, MCF10A rereplic 2%, ELG1 DNA repair -13%, ELG1 genotox 8% and p53 reactivation 9%.
CC12CCC(C(=O)N/N=C/c3ccc(O)cc3O)(OC1=O)C2(C)C (stereo unspecified) was read as SW480 rerep 4.6µM*, A-T KAP1 phos -9%, MCF10A rereplic 5%, ELG1 DNA repair 13µM*, ELG1 genotox 11% and p53 reactivation 12%.
COc1ccc2oc(-c3ccccc3[N+](=O)[O-])cc(=O)c2c1 was read as SW480 rerep 8.2µM*, A-T KAP1 phos -5%, MCF10A rereplic 6.5µM*, ELG1 DNA repair inconclusive, ELG1 genotox inconclusive and p53 reactivation 1%.
For CC1=NN(C(=O)c2cc(C)nn2C)C(O)(C(F)(F)F)C1 (stereo unspecified) the results were SW480 rerep 0.52µM*, A-T KAP1 phos -1%, MCF10A rereplic 3%, ELG1 DNA repair 3%, ELG1 genotox 0% and p53 reactivation -13%.
`CCN(CCCNC(=O)CNC(=O)c1nn(-c2ccc(OC)c(OC)c2)c(=O)c2ccccc12)c1ccccc1` gave SW480 rerep 10%, A-T KAP1 phos 0%, MCF10A rereplic 20%, ELG1 DNA repair 10µM*, ELG1 genotox -9% and p53 reactivation -6%.
For CC(=O)c1c(N2CCN(CCO)CC2)nc(=S)n(-c2ccccc2)c1C the results were SW480 rerep -21%, A-T KAP1 phos -7%, MCF10A rereplic -1%, ELG1 DNA repair 12%, ELG1 genotox 1% and p53 reactivation -1%.
`CCCc1c(C(=O)NNc2ccc(C)cc2)cnn1-c1ccccc1` gave SW480 rerep -10%, A-T KAP1 phos 0%, MCF10A rereplic inconclusive, ELG1 DNA repair 7.3µM*, ELG1 genotox 5% and p53 reactivation -1%.
CC(=O)NC12CC3CC(C1)CC(C(=O)N(C)CC(=O)Nc1cccc(F)c1)(C3)C2 was read as SW480 rerep -8%, A-T KAP1 phos -9%, MCF10A rereplic -1%, ELG1 DNA repair 15%, ELG1 genotox 0% and p53 reactivation -2%.
Screening CCC(C)(C)NC(=O)CSc1nc(Cc2ccccc2)nc2ccccc12 returned SW480 rerep -4%, A-T KAP1 phos -6%, MCF10A rereplic -2%, ELG1 DNA repair -24%, ELG1 genotox -1% and p53 reactivation 9%.
O=S(=O)(NC1=NCCCCC1)c1ccc(Cl)cc1Cl was read as SW480 rerep 3%, A-T KAP1 phos -1%, MCF10A rereplic 12%, ELG1 DNA repair 13%, ELG1 genotox 2% and p53 reactivation 4%.
Screening COc1ccc(-c2cc(C(=O)Nc3ccc(S(N)(=O)=O)cc3)c3ccccc3n2)cc1OC returned SW480 rerep 5.8µM*, A-T KAP1 phos -3%, MCF10A rereplic 8.2µM*, ELG1 DNA repair 2%, ELG1 genotox 3% and p53 reactivation -6%.
`O=C(COC(=O)c1cc(=O)[nH]c(=O)[nH]1)Nc1ccccc1F` gave SW480 rerep 2%, A-T KAP1 phos 2%, MCF10A rereplic 5%, ELG1 DNA repair 24%, ELG1 genotox 0% and p53 reactivation -3%.
COc1ccc(CN(CC2CCCO2)C(=O)CN2C(=O)C(C)Oc3ccc(C)cc32)cc1OC (stereo unspecified) was read as SW480 rerep 1%, A-T KAP1 phos -2%, MCF10A rereplic inconclusive, ELG1 DNA repair 8.2µM*, ELG1 genotox -9% and p53 reactivation -7%.
`CCCC(=O)NC(NC(=S)Nc1ccc(N=Nc2ccccc2)cc1)C(Cl)(Cl)Cl` (stereo unspecified) gave SW480 rerep 6%, A-T KAP1 phos -10%, MCF10A rereplic 13µM*, ELG1 DNA repair inconclusive, ELG1 genotox -7% and p53 reactivation inconclusive.
N#C/C(=C\N1CCOCC1)c1ccccc1 was read as SW480 rerep -2%, A-T KAP1 phos -2%, MCF10A rereplic 5%, ELG1 DNA repair 18%, ELG1 genotox -2% and p53 reactivation 6%.
Screening COc1ccc(C(=O)/C=C2\NCCc3cc(OC)c(OC)cc32)cc1OC returned SW480 rerep 13%, A-T KAP1 phos 9%, MCF10A rereplic -1%, ELG1 DNA repair 15µM*, ELG1 genotox 10% and p53 reactivation -4%.
Screening O=C(CSc1n[nH]c(-c2ccncc2)n1)Nc1ccc(Br)cc1 returned SW480 rerep -6%, A-T KAP1 phos 20µM*, MCF10A rereplic -1%, ELG1 DNA repair -10%, ELG1 genotox -5% and p53 reactivation 4%.
O=C(COc1cc(Cl)ccc1Cl)N1CCNC1=O was read as SW480 rerep -72%, A-T KAP1 phos -5%, MCF10A rereplic -5%, ELG1 DNA repair 15%, ELG1 genotox -1% and p53 reactivation 4%.
COc1cc(C(=O)NCCCC2CCCC2)ccc1OC1CCN(C(C)=O)CC1 was read as SW480 rerep -2%, A-T KAP1 phos -2%, MCF10A rereplic 10%, ELG1 DNA repair -15% and ELG1 genotox -2%.
Cc1ccc(N2CC(O)Cn3c2nc2c3c(=O)[nH]c(=O)n2C)cc1 (stereo unspecified) was read as SW480 rerep -7%, A-T KAP1 phos 12%, MCF10A rereplic -1%, ELG1 DNA repair -2%, ELG1 genotox -5% and p53 reactivation 1%.
Screening CSc1ccc(CSCC(=O)N2CCN(S(=O)(=O)c3ccc(C)cc3C)CC2)cc1 returned SW480 rerep -1%, A-T KAP1 phos 2%, MCF10A rereplic 11%, ELG1 DNA repair 10µM*, ELG1 genotox -5% and p53 reactivation -3%.

High-throughput results (PubChem)
